# In all, about 2,300 compounds went through this assay and about 550 (24%) were called active. How the calls were made is not given here. A selection follows. Entries with a potency or affinity are not part of this list.
# Assay: Vero E6 cell cytotoxicity, dose response, cytotoxicity control for non-replicating M. tuberculosis project, secondary assay (AID 492998)
# Conditions: series mostly up to 20 µM
row,SMILES,outcome
1,CCOC(=O)CC(=O)Nc1ccc(C(=O)OCC)cc1,inactive
2,C=CCc1ccc2oc(C(=O)OCC)cc(=O)c2c1O,inactive
3,CCNC(=O)NC(=O)C(C)OC(=O)CCCSc1nc2ccccc2s1 (stereo not given),inactive
4,Cc1cccc(C)c1NC(=O)COC(=O)CCc1c[nH]c2ccccc12,inactive
5,O=S1(=O)N=C(N/N=C/C=C/c2ccccc2)c2ccccc21,inactive
6,Cc1ccc(NC(=O)c2noc(C(C)C)c2[N+](=O)[O-])cc1,inactive
7,Cc1cc(C(=O)N/N=C/c2ccc([N+](=O)[O-])o2)c(C)o1,inactive
8,COCCn1c(C)cc(C(=O)COC(=O)c2ccc([N+](=O)[O-])o2)c1C,inactive
9,Cc1cc(C)c(C(=O)COC(=O)c2ccc([N+](=O)[O-])o2)cc1C,inactive
10,O=C(Nc1ccc([N+](=O)[O-])cc1)c1ccc(Cn2cc([N+](=O)[O-])cn2)cc1,inactive
11,Cc1[nH]c2ccccc2c1C(=O)C(C)OC(=O)c1ccc([N+](=O)[O-])o1 (stereo not given),inactive
12,O=C(Nc1ccccc1F)c1ccc(CSc2ccccc2)o1,inactive
13,CCCCC1CCC(C(=O)Nc2ccc(S(=O)(=O)Nc3nccs3)cc2)CC1 (stereo not given),inactive
14,CCCOC(=O)c1ccc(NC(=O)c2ccccc2OC)cc1,inactive
15,CCOC(=O)C1CCN(Cc2ccc(-c3ccccc3)cc2)CC1,inactive
16,OC(C#CCN1CCOCC1)c1cccs1 (stereo not given),inactive
17,C=CCNc1nnc(Sc2ncccc2[N+](=O)[O-])s1,inactive
18,S=C1CN=C(c2ccccc2)c2cc(Cl)ccc2N1,inactive
19,CC(C)Oc1ccc(C(=O)CCN2CCCCC2)cc1,inactive
20,Cc1ccc(CCC(=O)Nc2cc(Cl)ccc2Cl)o1,inactive
21,CCOc1ccc(CC(=O)N2N=C(C)CC2(O)C(F)(F)F)cc1 (stereo not given),inactive
22,Cc1ccc(OCC(=O)N/N=C/c2ccc([N+](=O)[O-])o2)cc1,inactive
23,CCn1nnc(NC(=O)COc2ccc(C3CCCCC3)cc2)n1,inactive
24,O=C(c1ccc([N+](=O)[O-])o1)N1CCN(Cc2ccccc2)CC1,inactive
25,O=C(NCc1ccc(F)cc1)c1ccc(Br)o1,inactive

row,SMILES,outcome
1,CCn1nnc(NC(=O)c2ccc(-c3ccc(Cl)cc3)o2)n1,inactive
2,O=C(NCCC1=CCCCC1)c1ccc(F)cc1,inactive
3,O=C(CCC1CCCC1)Nc1ccc(Br)cn1,inactive
4,O=C(c1cc(F)ccc1F)C1CCCN(Cc2ccc3nonc3c2)C1 (stereo not given),inactive
5,CC(C)Cn1c(N)c(C(=O)COC(=O)c2cnc(Cl)c(Cl)c2)c(=O)n(C)c1=O,inactive
6,COc1cc(N=c2ssnc2Cl)cc(OC)c1,inactive
7,CCOC(=O)COc1ccc2c(=O)cc(-c3ccccc3)oc2c1,inactive
8,COC(=O)C(C)Oc1ccc2cc(-c3ccccc3)c(=O)oc2c1 (stereo not given),inactive
9,Cc1ccccc1OCC(=O)OCC(=O)c1ccc[nH]1,inactive
10,COc1cccc(OCc2nnc(-c3cccs3)o2)c1,inactive
11,Fc1ccc(-c2nnc(-c3ccc(F)cc3)o2)cc1,inactive
12,Cc1ccc(-c2nnc(-c3cccs3)o2)cc1,inactive
13,Fc1ccc(-c2nnc(CSc3nnc(-c4cccs4)o3)o2)cc1,inactive
14,Cc1cc(C(=O)N/N=C/c2ccc(OC(=O)c3ccccc3Br)cc2)n[nH]1,inactive
15,Oc1oc(-c2ccco2)nc1C=Nc1cccc(Cl)c1,inactive
16,CCc1cc(C(c2ccncc2)N2CCN(C)CC2)c(NC(=O)c2ccccc2)s1 (stereo not given),inactive
17,CCOC(=O)C1(CC2CCCCO2)CCN(Cc2nccn2-c2ccc(OC)cc2)CC1 (stereo not given),inactive
18,COC12C(COC(N)=O)C3=C(C(=O)C(C)=C(N)C3=O)N1CC1C2N1C (stereo not given),inactive
19,c1ccc(C2=Nc3ccccc3OC2)cc1,inactive
20,Cc1cc2nc(/N=C(\N)NC(=O)C(C)C)nc(C)c2cc1C,inactive
21,Cc1ccc2nc(CCc3nc4ccc(C)cc4[nH]3)[nH]c2c1,inactive
22,CC(C)OC(=O)CCCCCN1C(=O)CSC1=S,inactive
23,O=C(Nc1ccccn1)c1ccc(C(=O)c2ccccc2)cc1,inactive
24,CCCCNC(=O)COC(=O)c1cc(Br)ccc1Cl,inactive
25,Cc1[nH]n2c(=O)c3c(nc2c1-c1ccccc1)CCCC3,inactive

row,SMILES,outcome
1,CCOC(=O)COc1ccc2c(c1)C(=O)CC1(CCCCC1)O2,inactive
2,O=C(COc1ccc(Cl)cc1)Nc1ccccc1Cl,inactive
3,CC1=NN(C(=O)COc2ccccc2C)C(O)(c2ccc(Cl)cc2)C1 (stereo not given),inactive
4,Cc1cc(Cl)ccc1NNC(=O)c1c(C)noc1C,inactive
5,O=C(Oc1cccc2cccnc12)c1cccc([N+](=O)[O-])c1,inactive
6,Cc1ccc(CSCCNC(=O)c2cccc([N+](=O)[O-])c2)cc1,inactive
7,COc1ccc(C(=O)NN/C(C)=C/C(=O)c2ccccc2)cc1,inactive
8,O=C(N/N=C/C=C/c1cccc([N+](=O)[O-])c1)c1ccncc1,inactive
9,COc1cccc(OCCNC(=O)c2cc([N+](=O)[O-])cc([N+](=O)[O-])c2)c1,inactive
10,O=C(N/N=C/c1ccccn1)c1cccc([N+](=O)[O-])c1,inactive
11,O=C(c1ccco1)N1CCN(c2ccc(F)cc2)CC1,inactive
12,CCOC(=O)C(=O)Cc1nc2ccccc2s1,inactive
13,C=C1CCC[C@]2(C)C[C@H]3OC(=O)C(CNC(C)CCCC(C)C)[C@H]3CC12 (stereo not given in full),inactive
14,COc1ccc([C@@]2(O)c3c(ccc(CC=C(C)C)c3O)NC(=O)[C@@H]2OC)cc1,inactive
15,COc1ccccc1C(c1nnnn1Cc1ccccc1)N1CCC(C(N)=O)CC1 (stereo not given),inactive
16,Cc1ccc(-c2nnc(SCC#CCOC(=O)c3ccco3)o2)cc1,inactive
17,O=C(Cc1ccc(F)cc1)Nc1ccc(Cl)cn1,inactive
18,O=C1N(c2ccc3c(c2)OCCO3)C(c2ccccc2)C1(F)F (stereo not given),inactive
19,CCCCNC(=O)Cc1ccc(C)cc1,inactive
20,CC(C)(C)c1ccc2c(c1)OC(C(=O)N/N=C\c1ccccn1)CO2 (stereo not given),inactive
21,O=C(Nc1cccc(Cl)c1)C1COc2ccccc2O1 (stereo not given),inactive
22,Cn1cccc1/C=N\NC(=O)C1COc2ccccc2O1 (stereo not given),inactive
23,O=C(Nc1ccc([N+](=O)[O-])cc1)C1COc2ccccc2O1 (stereo not given),inactive
24,O=C(N/N=C\c1ccc([N+](=O)[O-])o1)C1COc2ccccc2O1 (stereo not given),inactive
25,CC(C)NC(=O)C1COc2ccccc2O1 (stereo not given),inactive

# — PubChem BioAssay AID492998 (Southern Research Specialized Biocontainment Screening …, 2010)
